Measurements as given in the supplement of paper PMC10849652.
About 7,900 targets were measured; listed, in parts, are those with a hit and a random draw of the rest. About 0.6% of all pairs of compound and target were hits. A number with no mark means an inactive call.

Legend:
Assay in all cases: log2 fold change, soluble protein after heating vs DMSO (PISA); higher = thermal stabilisation; K562 cells, 10 uM, 30 min; active = over 0.2 and 3.5 SD of the protein, either way, in both replicates (recomputed)
[1] = compound: CS(=O)(=O)c1ccc(-c2cnc(N)c(C(=O)Nc3ccccc3)n2)cc1
Summary of the method: (§1)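 Soluble protein was quantified by TMTpro 16plex LC-MS/MS after channel sums were equalised. It was obtained as the supernatant after 21,000xg for 90 min from pooled aliquots of K562 cells (2×10^6 cells/mL, 10 μM compound, 30 min) heated for 3 min across 48°C-58°C and extracted in PBS with 0.5% NP-40 at 4°C. Thermal stability values are relative to control samples and come from duplicates. They are given as log2 fold changes.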

crizotinib = compound: C[C@@H](Oc1cc(-c2cnn(C3CCNCC3)c2)cnc1N)c1c(Cl)ccc(F)c1Cl [crizotinib]
Summary of the method: as §1

[2] = compound: C[C@@H]1COCCN1C2=NC(=NC(=C2)C3(CC3)S(=O)(=O)C)C4=C5C=CNC5=CC=C4
Summary of the method: as §1

[3] = compound: C[C@H](C1=CC=C(C=C1)C(=O)NC2=C3C=CNC3=NC=C2)N
Summary of the method: as §1

duvelisib = compound: C[C@H](Nc1ncnc2nc[nH]c12)c1cc2cccc(Cl)c2c(=O)n1-c1ccccc1 [duvelisib]
Summary of the method: as §1

gandotinib = compound: Cc1cc(Nc2cc(CN3CCOCC3)c3nc(C)c(Cc4ccc(Cl)cc4F)n3n2)n[nH]1 [gandotinib]
Summary of the method: as §1

tozasertib = compound: Cc1cc(Nc2cc(N3CCN(C)CC3)nc(Sc3ccc(NC(=O)C4CC4)cc3)n2)n[nH]1 [tozasertib]
Summary of the method: as §1

[4] = compound: Cc1cc(SCc2sc(-c3ccc(C(F)(F)F)cc3)nc2C)ccc1OCC(=O)O
Summary of the method: as §1

doramapimod = compound: Cc1ccc(-n2nc(C(C)(C)C)cc2NC(=O)Nc2ccc(OCCN3CCOCC3)c3ccccc23)cc1 [doramapimod]
Summary of the method: as §1

ispinesib = compound: Cc1ccc(C(=O)N(CCCN)[C@@H](c2nc3cc(Cl)ccc3c(=O)n2Cc2ccccc2)C(C)C)cc1 [ispinesib]
Summary of the method: as §1

bafetinib = compound: Cc1ccc(NC(=O)c2ccc(CN3CC[C@H](N(C)C)C3)c(C(F)(F)F)c2)cc1Nc1nccc(-c2cncnc2)n1 [bafetinib]
Summary of the method: as §1

[5] = compound: Cc1cccc(CC(=O)N2CCc3c2ccc(-c2cn(C)c4ncnc(N)c24)c3F)n1
Summary of the method: as §1

nilotinib = compound: Cc1cn(-c2cc(NC(=O)c3ccc(C)c(Nc4nccc(-c5cccnc5)n4)c3)cc(C(F)(F)F)c2)cn1 [nilotinib]
Summary of the method: as §1

[6] = compound: Cc1nc(Nc2n[nH]c3c2CN(C(=O)N[C@H](CN(C)C)c2ccccc2)C3(C)C)c2sccc2n1
Summary of the method: as §1

dasatinib = compound: Cc1nc(Nc2ncc(C(=O)Nc3c(C)cccc3Cl)s2)cc(N2CCN(CCO)CC2)n1 [dasatinib]
Summary of the method: as §1

[7] = compound: Cc1ncc(-c2ccnc(Nc3ccc(S(C)(=O)=O)cc3)n2)n1C(C)C
Summary of the method: as §1

[8] = compound: Cn1cc(-c2ccc3c(c2)CCN3C(=O)Cc2cccc(C(F)(F)F)c2)c2c(N)ncnc21
Summary of the method: as §1

[9] = compound: Cn1cc(-c2ccc3nnc(C(F)(F)c4ccc5ncccc5c4)n3n2)cn1
Summary of the method: as §1

tipifarnib = compound: Cn1cncc1[C@@](N)(c1ccc(Cl)cc1)c1ccc2c(c1)c(-c1cccc(Cl)c1)cc(=O)n2C [tipifarnib]
Summary of the method: as §1

mubritinib = compound: FC(F)(F)c1ccc(/C=C/c2nc(COc3ccc(CCCCn4ccnn4)cc3)co2)cc1 [mubritinib]
Summary of the method: as §1

Chain of UniProt O00232 (O00232 whole entry, looked up): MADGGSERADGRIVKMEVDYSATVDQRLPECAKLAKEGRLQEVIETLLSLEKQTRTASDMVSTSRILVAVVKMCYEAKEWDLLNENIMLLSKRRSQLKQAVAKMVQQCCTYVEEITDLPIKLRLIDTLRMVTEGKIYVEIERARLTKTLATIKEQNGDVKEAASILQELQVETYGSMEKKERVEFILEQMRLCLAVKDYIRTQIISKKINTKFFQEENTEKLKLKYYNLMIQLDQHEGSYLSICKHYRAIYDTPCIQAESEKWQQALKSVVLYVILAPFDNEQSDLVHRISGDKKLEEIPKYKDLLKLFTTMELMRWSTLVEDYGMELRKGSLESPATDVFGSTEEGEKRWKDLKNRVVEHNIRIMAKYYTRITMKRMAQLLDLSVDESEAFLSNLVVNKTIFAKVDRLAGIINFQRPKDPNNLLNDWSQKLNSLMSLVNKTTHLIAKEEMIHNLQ
Chain of UniProt P07205 (P07205 whole entry, looked up): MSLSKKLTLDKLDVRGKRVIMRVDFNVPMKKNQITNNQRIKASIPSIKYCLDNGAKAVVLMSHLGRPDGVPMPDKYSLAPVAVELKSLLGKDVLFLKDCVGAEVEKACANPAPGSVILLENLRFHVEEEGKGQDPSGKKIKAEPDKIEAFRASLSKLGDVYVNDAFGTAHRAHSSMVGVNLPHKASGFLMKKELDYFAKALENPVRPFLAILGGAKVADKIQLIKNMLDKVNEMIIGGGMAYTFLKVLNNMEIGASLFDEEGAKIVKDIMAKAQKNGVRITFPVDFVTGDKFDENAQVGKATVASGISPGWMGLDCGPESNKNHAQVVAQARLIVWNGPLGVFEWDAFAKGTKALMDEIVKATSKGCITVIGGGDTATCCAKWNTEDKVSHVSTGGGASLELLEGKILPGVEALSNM
Chain of UniProt O43242 (O43242 whole entry, looked up): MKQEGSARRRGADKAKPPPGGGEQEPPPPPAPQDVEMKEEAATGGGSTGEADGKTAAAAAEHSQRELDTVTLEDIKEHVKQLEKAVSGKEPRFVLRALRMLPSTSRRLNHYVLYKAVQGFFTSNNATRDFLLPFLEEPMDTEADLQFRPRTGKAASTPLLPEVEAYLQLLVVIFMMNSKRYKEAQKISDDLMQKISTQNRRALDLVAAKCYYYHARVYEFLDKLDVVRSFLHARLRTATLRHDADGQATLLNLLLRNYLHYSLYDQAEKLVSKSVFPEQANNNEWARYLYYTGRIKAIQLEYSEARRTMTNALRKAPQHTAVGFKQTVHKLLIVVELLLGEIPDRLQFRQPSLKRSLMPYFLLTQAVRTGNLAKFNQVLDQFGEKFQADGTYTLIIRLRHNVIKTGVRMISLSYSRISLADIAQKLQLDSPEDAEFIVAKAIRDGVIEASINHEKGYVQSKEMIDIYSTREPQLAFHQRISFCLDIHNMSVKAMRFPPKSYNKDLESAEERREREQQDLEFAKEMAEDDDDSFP
Chain of UniProt Q5MIZ7 (Q5MIZ7 whole entry, looked up): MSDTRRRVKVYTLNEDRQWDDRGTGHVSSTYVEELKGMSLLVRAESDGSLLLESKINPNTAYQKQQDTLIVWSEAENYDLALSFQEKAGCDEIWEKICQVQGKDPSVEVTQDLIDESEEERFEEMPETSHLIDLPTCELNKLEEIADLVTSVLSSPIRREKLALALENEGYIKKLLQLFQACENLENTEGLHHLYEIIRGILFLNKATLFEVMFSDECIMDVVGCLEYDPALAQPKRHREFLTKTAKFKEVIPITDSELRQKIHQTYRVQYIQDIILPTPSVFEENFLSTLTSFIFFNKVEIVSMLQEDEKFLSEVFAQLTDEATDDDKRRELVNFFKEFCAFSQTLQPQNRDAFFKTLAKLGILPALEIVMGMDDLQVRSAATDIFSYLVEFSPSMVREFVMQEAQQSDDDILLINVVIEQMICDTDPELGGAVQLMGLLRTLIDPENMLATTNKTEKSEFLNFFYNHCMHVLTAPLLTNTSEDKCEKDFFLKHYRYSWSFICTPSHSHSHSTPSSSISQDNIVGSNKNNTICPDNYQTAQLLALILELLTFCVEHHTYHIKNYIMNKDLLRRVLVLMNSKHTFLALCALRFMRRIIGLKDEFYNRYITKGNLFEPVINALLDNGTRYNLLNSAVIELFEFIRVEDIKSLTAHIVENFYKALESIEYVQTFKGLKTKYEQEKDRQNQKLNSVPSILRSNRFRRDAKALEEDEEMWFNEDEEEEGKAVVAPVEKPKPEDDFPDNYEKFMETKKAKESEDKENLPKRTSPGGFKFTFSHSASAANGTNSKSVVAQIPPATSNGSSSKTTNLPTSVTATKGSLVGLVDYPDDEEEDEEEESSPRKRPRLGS
Chain of UniProt Q9H814 (Q9H814 whole entry, looked up): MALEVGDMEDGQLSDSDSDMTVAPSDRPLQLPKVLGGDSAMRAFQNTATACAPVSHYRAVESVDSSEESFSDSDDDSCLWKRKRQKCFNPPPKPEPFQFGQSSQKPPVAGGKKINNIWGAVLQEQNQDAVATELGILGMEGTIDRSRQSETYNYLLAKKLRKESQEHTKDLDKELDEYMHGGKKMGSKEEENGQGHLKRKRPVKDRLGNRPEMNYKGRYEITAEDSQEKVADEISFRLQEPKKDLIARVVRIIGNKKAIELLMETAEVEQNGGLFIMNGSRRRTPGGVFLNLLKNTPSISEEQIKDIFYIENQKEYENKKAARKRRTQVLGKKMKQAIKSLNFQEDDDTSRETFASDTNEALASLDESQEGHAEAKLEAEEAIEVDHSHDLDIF
Chain of UniProt Q99575 (Q99575 whole entry, looked up): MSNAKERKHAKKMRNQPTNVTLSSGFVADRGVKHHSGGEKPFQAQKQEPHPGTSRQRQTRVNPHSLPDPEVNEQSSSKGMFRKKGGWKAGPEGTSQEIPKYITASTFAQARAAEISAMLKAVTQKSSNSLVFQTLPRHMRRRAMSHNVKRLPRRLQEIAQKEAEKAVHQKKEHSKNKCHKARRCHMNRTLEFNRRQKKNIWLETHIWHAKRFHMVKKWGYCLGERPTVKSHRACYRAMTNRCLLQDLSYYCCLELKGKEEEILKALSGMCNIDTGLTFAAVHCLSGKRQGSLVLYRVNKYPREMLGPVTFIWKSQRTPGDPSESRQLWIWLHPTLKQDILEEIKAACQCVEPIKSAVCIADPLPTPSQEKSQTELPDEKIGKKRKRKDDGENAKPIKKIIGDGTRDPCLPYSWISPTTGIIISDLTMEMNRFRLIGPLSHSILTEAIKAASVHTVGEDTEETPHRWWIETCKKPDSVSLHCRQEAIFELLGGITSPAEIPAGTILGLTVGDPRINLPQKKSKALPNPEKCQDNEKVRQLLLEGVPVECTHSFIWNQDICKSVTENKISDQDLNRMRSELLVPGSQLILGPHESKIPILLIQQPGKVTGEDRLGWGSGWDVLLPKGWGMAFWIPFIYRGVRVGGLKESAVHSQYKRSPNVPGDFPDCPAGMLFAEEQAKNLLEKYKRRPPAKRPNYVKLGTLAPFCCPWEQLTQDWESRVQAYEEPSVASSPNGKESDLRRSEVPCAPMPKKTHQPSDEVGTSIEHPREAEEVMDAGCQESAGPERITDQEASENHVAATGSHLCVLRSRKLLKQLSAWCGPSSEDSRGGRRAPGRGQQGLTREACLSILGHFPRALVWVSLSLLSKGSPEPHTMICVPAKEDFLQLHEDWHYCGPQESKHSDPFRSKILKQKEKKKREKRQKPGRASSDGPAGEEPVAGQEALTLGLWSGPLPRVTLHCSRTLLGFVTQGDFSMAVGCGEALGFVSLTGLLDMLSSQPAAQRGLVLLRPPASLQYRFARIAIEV
Chain of UniProt P28072 (P28072 whole entry, looked up): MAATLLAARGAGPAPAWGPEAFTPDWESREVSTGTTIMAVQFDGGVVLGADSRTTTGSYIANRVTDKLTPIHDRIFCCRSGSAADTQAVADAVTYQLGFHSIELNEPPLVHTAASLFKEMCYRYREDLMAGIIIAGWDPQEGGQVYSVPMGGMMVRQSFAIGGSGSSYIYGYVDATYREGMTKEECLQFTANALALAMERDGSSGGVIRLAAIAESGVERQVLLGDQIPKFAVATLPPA
Chain of UniProt P48426 (P48426 whole entry, looked up): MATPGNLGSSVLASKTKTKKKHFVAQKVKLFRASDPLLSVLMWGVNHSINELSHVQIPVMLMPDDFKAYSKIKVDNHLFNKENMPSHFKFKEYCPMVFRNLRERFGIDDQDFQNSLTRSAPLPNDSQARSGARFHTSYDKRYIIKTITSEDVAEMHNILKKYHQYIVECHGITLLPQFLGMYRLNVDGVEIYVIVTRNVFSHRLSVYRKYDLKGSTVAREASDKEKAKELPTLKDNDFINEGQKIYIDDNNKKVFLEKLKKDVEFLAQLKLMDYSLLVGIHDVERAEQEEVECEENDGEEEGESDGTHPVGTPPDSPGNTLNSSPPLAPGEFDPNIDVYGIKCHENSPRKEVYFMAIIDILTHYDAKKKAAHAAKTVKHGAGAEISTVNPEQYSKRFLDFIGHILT
Chain of UniProt P48556 (P48556 whole entry, looked up): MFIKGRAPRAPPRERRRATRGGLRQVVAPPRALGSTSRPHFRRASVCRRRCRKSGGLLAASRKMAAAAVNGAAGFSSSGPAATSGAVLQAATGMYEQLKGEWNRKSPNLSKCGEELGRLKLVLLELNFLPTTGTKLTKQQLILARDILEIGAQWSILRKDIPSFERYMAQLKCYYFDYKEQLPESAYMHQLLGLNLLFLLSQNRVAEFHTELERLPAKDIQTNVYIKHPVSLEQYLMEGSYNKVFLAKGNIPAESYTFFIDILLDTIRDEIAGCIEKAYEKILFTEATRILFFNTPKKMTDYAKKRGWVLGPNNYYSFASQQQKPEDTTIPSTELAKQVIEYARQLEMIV

Target | log2 fold change [1] | log2 fold change (crizotinib) | log2 fold change [2] | log2 fold change [3] | log2 fold change (duvelisib) | log2 fold change (gandotinib) | log2 fold change (tozasertib) | log2 fold change [4] | log2 fold change (doramapimod) | log2 fold change (ispinesib) | log2 fold change (bafetinib) | log2 fold change [5] | log2 fold change (nilotinib) | log2 fold change [6] | log2 fold change (dasatinib) | log2 fold change [7] | log2 fold change [8] | log2 fold change [9] | log2 fold change (tipifarnib) | log2 fold change (mubritinib)
PSMB6 (UniProt P28072) | 0.01 | 0.096 | 0.003 | 0.059 | -0.049 | 0.444 (active) | 0.011 | -0.029 | 0.049 | -0.037 | 0.06 | -0.053 | 0.028 | 0.049 | 0.098 | -0.011 | -0.068 | -0.027 | 0.125 | -0.014
PGK2 (UniProt P07205) | 0.016 | 0.029 | 0.075 | -0.002 | 0.062 | 0.078 | -0.033 | -0.093 | -0.109 | 0.024 | 0.009 | -0.036 | 0.066 | 0.096 | 0.11 | -0.013 | -0.137 | -0.029 | -0.006 | -0.092
PC (UniProt P11498) | 0.033 | 0.103 | 0.199 | 0.167 | 0.01 | -0.143 | -0.048 | 0.024 | 0.008 | 0.186 | 0.096 | 0.102 | -0.014 | 0.121 | 0.005 | -0.007 | 0.047 | 0.074 | -0.097 | 0.024
PPP4R3B (UniProt Q5MIZ7) | -0.003 | 0.124 | 0.064 | -0.035 | 0.048 | -0.075 | 0.149 | 0.056 | 0 | 0.056 | -0.054 | 0.116 | -0.032 | -0.006 | -0.03 | -0.013 | 0.037 | 0.054 | -0.041 | 0.006
PCYT1B (UniProt Q9Y5K3) | -0.008 | -0.109 | 0.147 | -0.109 | -0.019 | -0.088 | 0.024 | 0.044 | -0.036 | 0.12 | -0.193 | -0.068 | -1.28 (active) | -0.105 | -0.142 | -0.089 | -0.024 | -0.037 | -0.053 | 0.168
PSMD3 (UniProt O43242) | 0.058 | 0.003 | -0.003 | 0.094 | -0.028 | 0.028 | 0.033 | 0.047 | 0.047 | 0.013 | 0.129 | 0.032 | 0.008 | 0.089 | 0.004 | -0.012 | -0.064 | -0.018 | 0.025 | -0.019
PSMD12 (UniProt O00232) | 0.053 | 0.009 | -0.03 | 0.073 | -0.053 | 0.029 | 0.068 | 0.057 | 0.019 | 0.003 | 0.119 | 0.033 | 0.026 | 0.044 | 0 | -0.001 | -0.088 | -0.022 | 0.019 | -0.034
PHAX (UniProt Q9H814) | -0.034 | 0.097 | -0.036 | -0.01 | 0.07 | 0.035 | 0.082 | -0.062 | -0.016 | 0.017 | -0.056 | -0.117 | 0.028 | -0.176 | 0.03 | -0.096 | -0.033 | 0.006 | 0.011 | 0.013
PSMD11 (UniProt O00231) | 0.036 | -0.024 | -0.035 | 0.074 | -0.04 | 0.046 | 0.08 | 0.07 | 0.013 | 0.045 | 0.15 | 0.042 | 0.054 | 0.068 | -0.004 | -0.014 | -0.074 | -0.043 | -0.021 | -0.054
PIGG (UniProt Q5H8A4) | 0.062 | -0.053 | 0.01 | -0.041 | 0.046 | -0.035 | -0.013 | 0.011 | 0.098 | -0.02 | -0.034 | 0.047 | 0.083 | 0.007 | -0.013 | -0.022 | 0.004 | -0.044 | 0.012 | 0.038
PSMD8 (UniProt P48556) | 0.034 | 0.011 | -0.053 | 0.156 | -0.016 | 0.002 | 0.008 | 0.059 | 0.028 | 0.015 | 0.089 | -0.013 | 0.039 | 0.054 | 0.029 | -0.031 | -0.07 | 0.009 | 0.117 | -0.032
PIP4K2A (UniProt P48426) | 0.411 (active) | -0.032 | 0.027 | 0.013 | -0.126 | -0.084 | -0.007 | 0.042 | 0.026 | -0.052 | 0.283 | 0.103 | 0.077 | 0.065 | 0.048 | 0.588 (active) | 0.037 | 0.181 | -0.081 | -0.06
POLR3B (UniProt Q9NW08) | 0.038 | -0.111 | -0.004 | 0.034 | 0.007 | -0.07 | 0.101 | 0.085 | 0.03 | -0.183 | 0.104 | 0.045 | -0.111 | -0.285 | -0.238 | -0.028 | -0.059 | 0.089 | -0.108 | -0.086
POP1 (UniProt Q99575) | -0.034 | 0.02 | -0.023 | -0.05 | -0.005 | 0.012 | 0.009 | -0.041 | 0.016 | 0.039 | 0.019 | 0.002 | 0.074 | -0.018 | 0.039 | -0.037 | 0.042 | 0.007 | -0.036 | -0.006
PDS5A (UniProt Q29RF7) | 0.03 | -0.383 | 0.063 | 0.043 | 0.053 | -0.099 | 0.117 | 0.182 | -0.057 | -0.127 | -0.055 | 0.008 | -0.397 | -0.164 | -0.3 | 0.001 | 0.08 | 0.123 | -0.231 | 0.157
